# According to PubChem BioAssay (Tox21):
# Records with an inconclusive call do not appear. Where a call stands in place of a potency, no number is given. Unmarked numbers belong to inactive results. Activity calls are given as the source filed them. The call rests on the fitted dose curve; in most records, active means well fitted cell-killing curve with a large enough effect in the repeat runs; inconclusive means weak or mixed curves, or effect the other way; inactive means flat fitted curve, though single readings scatter.
# Assay: cAMP Responsive Elements (CRE) small molecule agonists, cell-based qHTS assay: qHTS cell viability counter screen (AID 2060914); further: nearly all actives have a fitted effect of over 50% in size
# Conditions: CRE-bla HEK293T viability, CellTiter-Glo luminescence, 5 h; series mostly up to 92.4 µM
# In short: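 HEK 293T CRE-bla; DMEM + 10% dialyzed FBS, 25 mM HEPES; 18 h pre-incubation; compound 3 h, 37 °C/5% CO2; CellTiter-Glo added after reporter read; luminescence after 30 min RT.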
Compound,Potency,"activity change, negative = cytotoxicity"
CCC(Cl)CCC(Cl)C(Cl)CC(Cl)C(Cl)C(Cl)CCl (stereo not given),inactive,–
CCCC[C@H]1CN(CC2CCOCC2)C(=O)OC12CCN(C1(C)CCN(C(=O)c3c(C)ncnc3C)CC1)CC2,inactive,–
CC(=O)OC1CC(C)OC(C)O1 (stereo not given),inactive,–
COc1c(N2C[C@@H]3CCCN[C@@H]3C2)c(F)cc2c(=O)c(C(=O)O)cn(C3CC3)c12,inactive,–
Cc1ccc(N)c([N+](=O)[O-])c1,inactive,–
c1cc[c]([Bi]([c]2ccccc2)[c]2ccccc2)cc1,inactive,–
CCC(OCCCOC)OC(C)=O (stereo not given),inactive,–
Nc1cc(S(=O)(=O)O)ccc1S(=O)(=O)O,inactive,–
C/C=C(\C)C(C)=O,inactive,–
CC[C@H](C)COC(=O)/C=C/c1ccc(N=Cc2ccc(OC)cc2)cc1,inactive,–
O=C1CCCCCN1SSN1CCCCCC1=O,inactive,–
Clc1ccnc(Cl)n1,inactive,–
CN1CN(C)CN(C)C1,inactive,–
C=CCOc1nc(OCC=C)nc(OCC=C)n1,inactive,–
OCc1cccc(Oc2ccccc2)c1,inactive,–
O=C(CCCN1CCN(c2ccccn2)CC1)c1ccc(F)cc1,inactive,–
O=C1OC(CN2CCOCC2)CN1/N=C/c1ccc([N+](=O)[O-])o1 (stereo not given),inactive,–
CCCCCCCCC(=O)Cl,inactive,–
CC(=O)OCC(=O)[C@@]1(O)CC[C@H]2[C@@H]3CCC4=CC(=O)C=C[C@]4(C)[C@@]3(F)[C@@H](O)C[C@@]21C,inactive,–
CCCCCCCCCCCCCC(=O)OC,inactive,–

Compound,Potency,"activity change, negative = cytotoxicity"
CCOC(=O)CN,inactive,–
Fc1ccccc1[C@@H](F)COC1CCC(Nc2ncnc3[nH]ncc23)CC1 (stereo not given in full),inactive,–
CCN1CCC[C@H]1CNC(=O)c1cc(S(N)(=O)=O)ccc1OC,inactive,–
CCC(C)C(=O)OC (stereo not given),inactive,–
CCN(CC)c1cccc(C)c1,inactive,–
CO[Si](OC)(OC)OC,inactive,–
CCCCCCCCC(C)=O,inactive,–
CCCCCCCCCCCCCOS(=O)(=O)O,inactive,–
O=S(O)(O)=S,–,9.38% [at 8.39 µM]
C[C@]12CCC(=O)C=C1CC[C@@H]1[C@@H]2[C@@H](O)C[C@@]2(C)[C@H]1CC[C@]2(O)C(=O)CO,inactive,–
C#C[C@]1(OC(C)=O)CC[C@H]2[C@@H]3CCC4=C[C@@H](OC(C)=O)CC[C@@H]4[C@H]3CC[C@@]21C,inactive,–
CCCCCCC(O)CCOC(C)=O (stereo not given),inactive,–
CCc1cc(Cc2cc(CC)c(N)c(CC)c2)cc(CC)c1N,inactive,–
CC(=O)Nc1c(I)c(NC(C)=O)c(I)c(C(=O)O)c1I,inactive,–
CC(C)c1ccc2c(c1)CC[C@H]1[C@](C)(CN)CCC[C@]21C,inactive,–
Cc1nn(C)c(Oc2ccccc2)c1/C=N/OCc1ccc(C(=O)OC(C)(C)C)cc1,inactive,–
CC(O)c1ccccc1 (stereo not given),inactive,–
c1cc[nH]c1,inactive,–
CN(c1nccc(=O)[nH]1)C1CCN(c2nc3ccccc3n2Cc2ccc(F)cc2)CC1,inactive,–
CC1(C)OC[C@@H](COC(=O)CCc2ccc(OC[C@@H](O)CNCCNC(=O)N3CCOCC3)cc2)O1,inactive,–
